This is a sample that favours compounds with a hit; in the whole collection about 10% have one here.
KB-3-1 cytotox: KB-3-1 parental cell cytotoxicity | KB-3-1 viability, CellTiter-Glo ATP luminescence, 72 h | Potency, µM (highest dose often 46.1 µM), usual class: cytotoxic | 1.4% of 400,000 active; also: % is scaled to controls: 0 for no effect and ±100 for the full control effect; nearly all actives have a fitted effect of over 60% in size
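Multi-concentration cytotoxicity screen in KB-3-1 cells grown in DMEM lacking phenol red with 10% FBS. After 72 h at 37 °C with compound, ATP-dependent luminescence was recorded.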
RORg inh: ROR gamma (mouse) transcription inhibition; P51450; Drosophila S2 Gal4-RORgamma UAS-luciferase reporter, 20 h; Potency, µM (highest dose often 53.6 µM), without a hit: top-dose activity change, negative = inhibition, most hits filed as inhibitors; 5.4% of 310,000 active; AID 2551; also: % is scaled to controls: 0 for no effect and ±100 for the full control effect; nearly all actives have a fitted effect of over 60% in size
Target sequence (P51450 whole entry, looked up, the tested form may be a part): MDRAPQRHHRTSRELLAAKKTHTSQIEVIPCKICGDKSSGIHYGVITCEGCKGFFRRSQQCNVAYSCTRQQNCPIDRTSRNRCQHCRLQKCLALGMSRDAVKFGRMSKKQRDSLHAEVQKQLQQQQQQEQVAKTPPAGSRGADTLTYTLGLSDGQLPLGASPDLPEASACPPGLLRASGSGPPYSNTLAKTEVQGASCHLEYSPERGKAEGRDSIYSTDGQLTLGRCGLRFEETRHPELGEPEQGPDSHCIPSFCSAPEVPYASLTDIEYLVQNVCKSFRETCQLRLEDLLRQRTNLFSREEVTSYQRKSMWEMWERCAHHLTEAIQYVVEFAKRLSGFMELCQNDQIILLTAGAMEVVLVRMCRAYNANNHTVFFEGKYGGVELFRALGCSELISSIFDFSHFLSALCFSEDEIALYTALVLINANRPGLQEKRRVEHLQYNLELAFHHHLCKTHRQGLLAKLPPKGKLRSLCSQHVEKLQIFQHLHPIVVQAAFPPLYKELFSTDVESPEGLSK
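Read-out: Photinus luciferase luminescence; inhibitors lower reporter signal. Insect Schneider cells with Gal4-ROR gamma fusion under metallothionein promoter, UAS reporter; 700 uM final copper sulfate induction, 20 hr, ambient temperature.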
MCF10A rereplic: DNA re-replication induction in MCF 10a cells. MCF 10A DNA re-replication, Hoechst nuclear intensity, 48 h. Potency, µM (doses to about 46.1 µM), without a hit: at the top dose activity, positive = re-replication, actives largely listed as activators. 2.9% of 350,000 active; also: % of control where 0% means no effect; nearly all actives have a fitted effect of over 50% in size
VP16 counter: inhibits Gal4-VP16 luciferase reporter, ROR gamma counter-screen; Drosophila S2 Gal4-VP16 UAS-luciferase, luminescence, 20 h; Potency, µM (series often up to 53.6 µM), for the others: at the top dose activity, negative = inhibition, actives largely listed as inhibitors; 3.5% of 310,000 active; AID 2546;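 also: Gal4-VP16 expression switched on by copper sulfate through the metallothionein promoter; % is scaled to controls: 0 for no effect and ±100 for the full control effect; nearly all actives have a fitted effect of over 50% in size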
SW480 rereplic: DNA re-replication induction in SW480 cells; 1.8% of 340,000 active; Potency, µM (highest dose often 46.1 µM), for inactives: top-dose re-replication activation, most hits filed as activators; AID 624297; SW480 DNA re-replication, Hoechst DNA content imaging, 48 h; also: % of control where 0% means no effect; nearly all actives have a fitted effect of over 55% in size
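Readout is total intensity of Hoechst-stained nuclei, excited at 405 nm and collected at 500-530 nm. Compound treatment lasted 48 hr at 37 C in 5% CO2 before staining.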
KB-V1 cytotox: KB-V1 MDR subline cytotoxicity. KB-V1 MDR cells viability, CellTiter-Glo, 72 h. Potency, µM (doses to about 46.1 µM), actives largely listed as cytotoxic. 3.4% of 400,000 active. AID 1347076; also: % is scaled to controls: 0 for no effect and ±100 for the full control effect; nearly all actives have a fitted effect of over 60% in size
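Cytotoxicity via CellTiter-Glo luminescence after 72 h compound exposure at 37 degrees C. Cells: drug-selected KB-V1 line, DMEM phenol-red free plus 10% FBS. Compounds tested at multiple concentrations; normalized data fitted to concentration-effect curves.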
* = called active by the depositor; i = inactive; u = inconclusive; x = not tested or not shown; [ ] = remark or other dose. Calls follow the shape of the dose curve; as a rule, active = well fitted curve in the direction sought with a large enough effect; inconclusive = small, poorly fitted or top-dose-only effect, or another doubt; inactive = no such curve, though single readings can be large; an effect the other way counts as inactive or inconclusive. Potency is read from the fitted curve at half-maximal effect.

SMILES | KB-3-1 cytotox | RORg inh | MCF10A rereplic | VP16 counter | SW480 rereplic | KB-V1 cytotox
O=C(Cc1cccs1)Nc1ccc(-c2nnc(-c3ccccc3)o2)cc1 | i | x | -3% | x | -3% | i
Cc1ccc(CNS(=O)(=O)c2cc3c(cc2Cl)NC(=O)CO3)o1 | i | x | x | x | x | i
O=C1CCCCc2sc(Br)c([N+](=O)[O-])c2N1 | i | 11µM* | u | u | 2.9µM* | i
Cc1ccc(C(=O)N/N=C/c2ccoc2)cc1C | i | 13µM* | -1% | u | -6% | u
CCOC(=O)N/N=C/c1c(C)nn(-c2cccc(C(F)(F)F)c2)c1Cl | 2.1µM* | u | 2.6µM* | -7% | 5.8µM* | 2.6µM*
COc1cccc(C(NC(C)=O)c2nc(-c3ccc(OC)nc3)cs2)c1 (stereo not given) | i | x | x | x | x | i
COc1cccc(C2CC(c3cccs3)=NN2C(=S)Nc2ccccc2)c1OC (stereo not given) | i | 8.9µM* | 9% | 2% | u | i
COc1cc2ncnc(N(C)Cc3cccs3)c2cc1-c1ccc2c(c1)OCO2 | i | x | x | x | x | i
Cc1cc(-c2n[nH]c(=S)n2/N=C/C(Cl)=C/c2ccccc2)n[nH]1 | u | 8.9µM* | 4.6µM* | u | u | 21µM*
CCn1cc(S(=O)(=O)c2ccc(C)cc2)c(=O)c2cc(F)c(N3CCCCCC3)cc21 | i | x | x | x | x | u
CCOC(=O)NC(=O)/C(C#N)=N/Nc1c(F)cccc1F | i | -6% | 1% | 2% | -1% | u
Cc1sc2ccccc2[n+]1CCC[n+]1c(C)sc2ccccc21 | i | x | x | x | x | i
COc1cc(OC)c(OC)cc1/C=C/c1cc(C(F)(F)F)[nH]c(=O)n1 | u | 1% | 23µM* | 5% | 18µM* | i
CC[C@@H]1CC2=C(C(=O)OC(C)(C)O2)[C@@H](c2ccc(Cl)cc2)O1 | i | x | x | x | x | i
CCOC(=O)c1oc2ccc(CNCCO)c(Cl)c2c1C | i | 13%[10 µM] | 21% | -1% | 2% | u
COc1ccc(-n2c(C)cc(C(=O)COc3ccc(C)nc3[N+](=O)[O-])c2C)cc1 | u | u | 21µM* | u | u | u
COc1cc(Br)c(/C=C/c2ccc3cccc(O)c3n2)cc1OC | i | 2.8µM* | 0% | 3.2µM* | -15% | i
Cc1cc(C)c(NC(=O)CN2C(=O)NC3(CCCCC3)C2=O)c(Cl)c1 | i | 1% | 2% | 13% | -4% | i
Cc1cccc(CSc2nc(=O)c3c(n2C)NC(=O)CC3c2cc(F)cc(F)c2)c1 (stereo not given) | i | x | x | x | x | u
CCc1ccccc1NC(=O)CN(C)C(=O)Cn1cnc2ccc(Cl)cc2c1=O | i | x | -1% | x | 2% | i
COC(=O)c1ccc(C(=O)OC)c(NC(=S)N2CCCC(C)C2)c1 (stereo not given) | i | 7.9µM* | -91% | 7% | u | 18µM*
Cc1ccc(N2CCN(C(=O)CCc3c(C)nc4ncnn4c3C)CC2)c(C)c1 | i | x | x | x | x | u
CCN(CC)c1ccc(/C=C2\C(=O)c3ccc(C(=O)O)cc3C2=O)cc1 | i | 11µM* | -7% | 10µM* | 0% | i
COc1ccc(S(=O)(=O)N2CCC[C@H]2C(=O)N2CCC[C@H]2C(=O)N[C@@H](C)c2ccccc2)cc1C | i | x | x | x | x | i
COc1ccc(N(Cc2cc3cccc(C)c3[nH]c2=O)C(=O)c2cccc(Cl)c2)cc1 | i | x | x | x | x | u
SMILES | KB-3-1 cytotox | RORg inh | MCF10A rereplic | VP16 counter | SW480 rereplic | KB-V1 cytotox
CCOc1ccccc1/C=C/c1onc(C)c1S(=O)(=O)N1CCC(C(=O)N2CCCCCC2)CC1 | u | -33% | 18µM* | -11% | -8% | i
C/C(=N\NC(=S)NCCc1ccccc1)c1ccc(C)cc1 | i | 2.8µM* | 17% | 5µM* | 4% | i
CC(=O)Nc1ccccc1N(CC(O)Cn1c2ccccc2c2ccccc21)S(=O)(=O)c1ccc(C)cc1 (stereo not given) | i | u | u | -20% | 23µM* | u
Cc1ccc(CN2C(=O)N/C(=C\c3ccc(-c4ccc(C(=O)O)cc4C)o3)C2=O)cc1 | i | 14% | u | -4% | 7.3µM* | i
COc1ccc(C(=O)c2cn[nH]c2-c2cc(Cl)ccc2O)cc1 | u | u | 22% | -21% | u | 18µM*
COC(=O)c1sc(NC(=S)NC(=O)c2ccccc2F)nc1C | u | 21% | -2% | -22% | 2% | i
CCc1c(C2CC2)ncn1Cc1cccc(-c2ccccc2)c1 | 15µM* | x | x | x | x | i
CC(C)(C)OC(=O)N/N=C\c1ccc[nH]1 | i | 19% | 0% | -9% | 12% | i
O=C(NNC(=O)c1ccccc1C(=O)O)c1ccc(-c2ccccc2)cc1 | x | 14µM* | x | 1% | x | x
OC(c1ccc(F)cc1)c1ncc(-c2ccc3ccccc3c2)[nH]1 (stereo not given) | i | x | x | x | x | i
CN(C1CCCCC1)S(=O)(=O)c1ccc(S(=O)(=O)N(CC(=O)Nc2ccccc2)C2CC2)cc1 | i | 2% | 13% | -1% | 3.7µM* | i
CCOC(=O)c1cc2c(=Cc3ccc(N(C)C)cc3)c3ccccc3n2[n+]1C | 2.1µM* | x | 25% | x | u | u
COc1ccc(N2CCN(C(=O)CSc3nc(C)cs3)CC2)cc1 | i | x | 0% | x | 18µM* | i
CCCCCCn1nc(C(=O)Nc2nc3c(s2)CCCC3)c2ccccc2c1=O | i | 10µM* | u | -21% | -5% | i
O=C(O)Cn1c2ccccc2c2n[nH]c(=S)nc21 | i | -35%[1.91 µM] | 1% | 9% | 5% | i
CN(N)c1nc(-c2ccccc2)cc(-c2ccccc2)n1 | i | 13µM* | u | u | 0% | u
CCc1ccc(S(=O)(=O)NC(=S)NC2CCCCC2)cc1 | i | 3.5µM* | 14% | 5.6µM* | -3% | i
COc1cc(/C=C2\C(=O)ON=C2c2ccccc2)cc(Cl)c1O | u | u | u | 13µM* | 1% | u
CCc1ccc(NC(=S)N2CCN(c3cccc(C(F)(F)F)c3)CC2)cc1 | i | 13µM* | 648%[0.0737 µM] | 35µM* | 3% | i
Cc1ccc(N2C(=O)CC(Sc3cccs3)C2=O)cc1 (stereo not given) | i | 11µM* | -1% | 7.9µM* | -3% | i
Cc1cc(C)nc(SCC(=O)N/N=C/c2cc(C)n(-c3ccccc3C)c2C)n1 | i | -17% | 4% | -13% | -76% | u

Compound activity: PubChem BioAssay, National Center for Advancing Translational Sciences (NCATS)
